Reference: PubChem BioAssay (Tox21)
Records with an inconclusive call do not appear. A call without a number means that no potency is given here. Values without a mark were called inactive. Active and inactive are the calls of the source. Unless noted, calls come from the whole dose curve; as a rule, active = well fitted curve in the direction sought with a large enough effect in the repeat runs; inconclusive = weak or mixed curves; inactive = no such curve, though single readings can be large; an effect the other way counts as inactive or inconclusive.

Legend:
[1] = qHTS assay to identify small molecule agonists of the vitamin D receptor (VDR) signaling pathway - cell viability counter screen (AID 743224); note: nearly all actives have a fitted effect of over 50% in size; note: potency is the fitted concentration of half-maximal effect
How it was run: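 Compounds were pin-transferred onto VDR-bla cells plated 4 h earlier; following 16 h incubation at 37C, cell viability was quantified by CellTiter-Glo luminescence after 30 min at room temperature.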

[2] = qHTS assay to identify small molecule antagonists of the vitamin D receptor (VDR) signaling pathway - cell viability counter screen (AID 743225); note: nearly all actives have a fitted effect of over 50% in size; note: potency is the fitted concentration of half-maximal effect
How it was run: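 HEK293T VDR-bla; cpd + 1a,25-(OH)2D3 3 nM final, 16 h 37C/5% CO2; B/G FRET substrate 2 h RT; then CellTiter-Glo 30 min RT, luminescence.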

[3] = qHTS assay to identify small molecule agonists of the NFkB signaling pathway - cell viability counter screen (AID 1159515; calls by dose curve; note: series mostly up to about 61 µM; nearly all actives have a fitted effect of over 55% in size)
How it was run: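 Parallel cytotoxicity counter screen in ME-180 cells carrying an NFkB-response-element beta-lactamase reporter, 2,000 cells/well. Compound exposure lasted 5 hr at 37 C, 5% CO2. Cell viability was quantified by CellTiter-Glo luminescence.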

[4] = qHTS assay to identify small molecule agonists of the endoplasmic reticulum stress response signaling pathway (AID 1159516; active = well fitted activation curve with a large enough effect in the signal ratio in the repeat runs, not every such curve was filed as active; the % refers to the signal ratio)
How it was run: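 Using a HeLa line with an ESRE-driven beta-lactamase gene, agonist activity was measured by FRET substrate fluorescence (460 and 530 nm emission) after cells were treated with compounds for 5 hr at 37 C and 5% CO2.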

[5] = qHTS assay to identify small molecule antagonists of the retinoid-related orphan receptor gamma (ROR-gamma) signaling pathway - cell viability counter screen (AID 1159520); note: nearly all actives have a fitted effect of over 50% in size
How it was run: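 Tet-on ROR gamma CHO cells (1,000/well) were plated 4 hr, given compounds in DMSO for 2 hr at 37 C, then induced with 1 uM final doxycycline for 16 hr. Viability was read as ATP by CellTiter-Glo luminescence after 30 min.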

[6] = qHTS assay to identify small molecule agonists of the AP-1 signaling pathway - cell viability counter screen (AID 1159525; calls by dose curve; note: nearly all actives have a fitted effect of over 55% in size; note: potency is the fitted concentration of half-maximal effect)
How it was run: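 Each titration point was normalised to DMSO and tetra n-octyl ammonium bromide controls. The read was Cell Titer Glo luminescence after 30 min at RT, following 5 h compound exposure of ME-180 AP-1-bla cells at 37 °C.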

[7] = qHTS assay to identify small molecule agonists of the AP-1 signaling pathway (AID 1159526; calls by dose curve)
[8] = molecular target: Retinoic acid receptor RXR-alpha (Homo sapiens) (UniProt P19793); test: qHTS assay to identify small molecule agonists of the RXR signaling pathway (AID 1159527; calls by dose curve; note: nearly all actives have a fitted effect of over 35% in size)
How it was run: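 Cells plated at 2,000/well, rested 5 hr at 37 C, pin-dosed with DMSO compound solutions, incubated 16 hr, then loaded with B/G FRET substrate for 2 hr at RT before dual-emission fluorescence reading.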

[9] = qHTS assay to identify small molecule agonists of the RXR signaling pathway - cell viability counter screen (AID 1159529); note: nearly all actives have a fitted effect of over 50% in size; note: potency is the fitted concentration of half-maximal effect
How it was run: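 Steps: seed RXR-alpha-UAS-bla HEK 293T cells in assay medium containing 2% charcoal-stripped FBS; incubate 5 hr; add compounds in DMSO; incubate 16 hr at 37 C; after the bla read, add CellTiter-Glo and read luminescence at 30 min.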

[10] = qHTS assay to identify small molecule antagonists of the retinoid acid receptor (RAR) signaling pathway - cell viability counter screen (AID 1159551); note: nearly all actives have a fitted effect of over 35% in size
How it was run: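 ATP-based viability, C3RL4 cells, 6 h at 37 C with 1 uM final retinol co-added after compound; luminescence read 30 min post CellTiter-Glo, RT.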

[11] = qHTS assay to identify small molecule antagonists of the retinoic acid receptor (RAR) signaling pathway (AID 1159552; note: nearly all actives have a fitted effect of over 50% in size; note: potency is the fitted concentration of half-maximal effect)
How it was run: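 Retinol at 1 uM final stimulated RARE-luciferase expression in C3RL4 cells exposed to test compounds for 6 hr at 37 C. Reduced luminescence, read 30 min after detection reagent, indicated pathway antagonism.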

[12] = qHTS assay to identify small molecule agonists of the retinoic acid receptor (RAR) signaling pathway (AID 1159553)
How it was run: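 Quantitative high-throughput format: the Tox21 10K library was tested on C3RL4 RARE-luciferase cells for 6 hr at 37 C and 5% CO2, with luminescence measured after a 30 min room-temperature reagent step.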

[13] = qHTS assay to identify small molecule agonists of the endoplasmic reticulum stress response signaling pathway - cell viability counter screen (AID 1159517; calls by dose curve)
How it was run: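 Cpd-treated ESRE-bla HeLa (5 hr, 37 C) → LiveBLAzer 2 hr RT → CellTiter-Glo 30 min RT → luminescence.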

[14] = molecular target: Nuclear receptor ROR-gamma (Homo sapiens) (UniProt P51449); test: qHTS assay to identify small molecule antagonists of the retinoid-related orphan receptor gamma (ROR-gamma) signaling pathway (AID 1159521; note: nearly all actives have a fitted effect of over 50% in size; note: potency is the fitted concentration of half-maximal effect)
How it was run: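 Cells were plated, rested 4 h at 37 C, exposed to compounds for 2 h, then given 1 uM final doxycycline hyclate to induce RORγ expression. After 16 h, ONE-Glo luminescence from the ROR response element reporter was measured.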

[15] = qHTS assay to identify small molecule antagonists of the estrogen related receptor (ERR) signaling pathway - cell viability counter screen (AID 1224818);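 note: series mostly up to about 46 µM; viability measured after 17.5 h of compound exposure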
How it was run: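 Quantitative high-throughput viability counter screen in ERR cells. Compounds (DMSO) incubated 17.5 h at 37 C; read-out was CellTiter-Fluor fluorescence.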

[16] = qHTS assay to identify small molecule antagonists of the estrogen related receptor signaling pathway with the pleiotropic PPARgamma coactivator (PGC) cell viability counter screen (AID 1224822; note: series mostly up to about 46 µM)
How it was run: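 Cytotoxicity in the PGC/ERR cell line is assessed with CellTiter-Fluor, read as fluorescence intensity 30 min after reagent addition, following 17.5 h compound treatment at 37 C.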

Chain of Retinoic acid receptor RXR-alpha (Homo sapiens) (P19793 whole entry, looked up): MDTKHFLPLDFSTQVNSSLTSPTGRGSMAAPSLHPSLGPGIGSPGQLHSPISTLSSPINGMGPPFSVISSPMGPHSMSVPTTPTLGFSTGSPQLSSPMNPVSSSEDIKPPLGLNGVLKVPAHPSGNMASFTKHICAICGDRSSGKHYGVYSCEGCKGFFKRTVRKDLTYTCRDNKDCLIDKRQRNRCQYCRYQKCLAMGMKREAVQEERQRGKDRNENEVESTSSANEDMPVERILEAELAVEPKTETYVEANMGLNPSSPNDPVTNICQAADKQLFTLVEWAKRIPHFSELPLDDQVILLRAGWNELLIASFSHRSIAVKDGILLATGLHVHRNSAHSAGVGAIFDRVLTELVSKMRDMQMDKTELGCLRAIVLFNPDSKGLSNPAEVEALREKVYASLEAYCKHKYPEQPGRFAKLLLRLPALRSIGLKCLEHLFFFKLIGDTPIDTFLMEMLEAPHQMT

Compound | Potency [1] | Potency [2] | Potency [3] | Potency [4] | Potency [5] | Potency [6] | Potency [7] | Potency [8] | Potency [9] | Potency [10] | Potency [11] | Potency [12] | Potency [13] | Potency [14] | outcome [15] | outcome [16]
O=[N+]([O-])c1ccc2[nH]ncc2c1 | inactive | inactive | inactive | inactive | inactive | inactive | inactive | inactive | inactive | inactive | inactive | inactive |  |  |  | 
O=C(CS)Nc1ccccc1 | inactive | inactive | inactive |  | inactive |  | inactive |  | inactive | inactive |  |  | inactive | inactive |  | 
C#CCN(C)CCCOc1ccc(Cl)cc1Cl | inactive | inactive | inactive |  | inactive |  | inactive | inactive | inactive | inactive | inactive |  | inactive | inactive | inactive | inactive
COc1ccc(C(=O)N2CCN(CC(=O)N3CCOCC3)CC2)cc1 | inactive | inactive | inactive | inactive | inactive |  | inactive |  | inactive | inactive |  |  |  | inactive |  | 
CCCCC1=NC2(CCCC2)C(=O)N1Cc1ccc(-c2ccccc2-c2nn[nH]n2)cc1 |  | inactive | inactive |  | inactive | inactive | inactive | inactive | inactive | inactive | inactive | inactive | inactive |  |  | 
CCCCOC(=O)CCCCCCCC(=O)OCCCC | inactive | inactive | inactive | inactive | inactive | inactive | inactive | inactive | inactive | inactive | inactive | inactive |  |  |  | 
CCCCCCCCCCCCCCOS(=O)(=O)O | 43.6 µM (active) |  | inactive | inactive | inactive | 54.9 µM (active) |  |  | 21.9 µM (active) | inactive |  |  |  |  |  | 
COc1ccc2cccc(CCNC(C)=O)c2c1 | inactive | inactive | inactive | inactive | inactive | inactive | inactive |  | inactive | inactive | inactive | inactive |  |  |  | 
C=C1[C@H]2CC[C@@H]3[C@H]2C(C)(C)CCC[C@]13C | inactive | inactive | inactive | inactive | inactive | inactive | inactive | inactive | inactive | inactive | inactive | inactive |  |  |  | 
CCC(C)(C)CC |  | inactive | inactive |  | inactive |  |  |  | inactive | inactive | inactive |  | inactive | inactive |  | 
O=S(c1cc(Cl)cc(Cl)c1O)c1cc(Cl)cc(Cl)c1O |  | inactive | inactive | inactive |  | inactive |  |  | inactive | inactive | inactive | inactive |  |  |  | 
COc1ccc(-c2nc3ccc(C4=NNC(=O)CC4C)cc3[nH]2)cc1 (stereo unspecified) | inactive |  | inactive | inactive |  | inactive | inactive |  | inactive |  | inactive |  |  | inactive |  | 
COS(=O)(=O)C(F)(F)F |  | inactive | inactive | inactive | inactive | inactive |  | inactive | inactive | inactive |  |  |  |  |  | 
C[C@@H]1C[C@H]2[C@@H]3CCC4=CC(=O)C=C[C@]4(C)[C@@]3(F)[C@@H](O)C[C@]2(C)[C@@]1(O)C(=O)COC(=O)c1ccncc1 | inactive | inactive | inactive | inactive | inactive |  | inactive | inactive | inactive | inactive | inactive | inactive |  |  |  | 
CN1CCC(N(Cc2cccs2)c2ccccc2)CC1 | 33.5 µM (active) | inactive | inactive | inactive | inactive | inactive |  |  |  | inactive |  |  |  | inactive |  | 
CCCCCCCCCc1ccc(OCCOCCO)cc1 | 20.5 µM (active) | 18.3 µM (active) | inactive | inactive | inactive |  |  |  |  |  |  |  |  | 5.11 µM (active) |  | 
COc1cc2c(cc1OC)C(C(C(=O)N(CCc1ccc(OC)c(OC)c1OC)CCc1ccc(OC)c(OC)c1OC)c1ccccc1)=NCC2 (stereo unspecified) | inactive | inactive | inactive | inactive | inactive |  | inactive |  | inactive | inactive | inactive | inactive |  | inactive |  | 
NCC(=O)CCC(=O)O | inactive | inactive | inactive | inactive | inactive | inactive | inactive | inactive | inactive | inactive |  |  |  |  |  | 
CC1OC(=O)C(C)OC1=O (stereo unspecified) | inactive | inactive | inactive | inactive | inactive | inactive | inactive | inactive | inactive | inactive | inactive | inactive |  |  |  | 
O=[N+]([O-])c1ccc(NCCO)c(OCCO)c1 | inactive | inactive | inactive | inactive | inactive | inactive | inactive | inactive | inactive | inactive |  |  |  |  |  | 
Cc1cc(N)c2cc(NC(=O)Nc3ccc4nc(C)cc(N)c4c3)ccc2n1 |  |  | inactive | inactive | inactive |  |  |  | inactive |  | inactive | inactive |  |  |  | 
C=C(C)C(=O)OCC | inactive | inactive | inactive | inactive | inactive |  | inactive | inactive | inactive | inactive | inactive | inactive |  |  |  | 
CC/C=C\CCOC(=O)CC | inactive | inactive | inactive | inactive | inactive | inactive | inactive |  | inactive | inactive |  |  |  |  |  | 
C=CC(=O)OCCOc1ccccc1 | inactive | inactive | inactive | inactive | inactive | inactive |  |  | inactive |  | 48.5 µM (active) | inactive |  |  |  | 
